CYP2C19 act: activators of human cytochrome P450 2C19; P33261; recombinant CYP2C19, luciferin-H EGE luminescence; hits give high values; 0 = fully inhibited enzyme, 1 = untreated enzyme; activation factor at 5 µM; 96,000 tested, under 10 active; AID 1025;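 active means activation factor of at least 2 at 5 µM in the primary screen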;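 further: 0 = wells with 2.5 mM tranylcypromine and 1 = vehicle-only wells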
CYP2C19 inh: inhibitors of human CYP2C19 | AID 778 | actives 21% (n = 96,000) | CYP2C19 Supersomes, luciferin-H EGE luminescence, 30 min | inhibition, % at 5 µM;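 active means CYP2C19 inhibition above a set limit at 5 µM in the primary screen, cut at about 50% in these data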;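 further: plate controls were negative control wells for no effect and 2.5 mM tranylcypromine positive control for full effect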
CYP2C9 activ: increases human cytochrome P450 2C9 activity; P11712; actives 1.4% (n = 96,000); recombinant CYP2C9, luciferin-H conversion, luminescence; hits give high values; factor 1 = untreated enzyme, 0 = blocked; activation factor at 5 µM;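 active means activation factor of 2 or more for CYP2C9 at a 5 µM dose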;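 further: 0 = sulfaphenazole-blocked wells and 1 = vehicle-only wells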
CYP2C9 inhib: blocks human cytochrome P450 2C9 | P11712 | CYP2C9 Supersomes, luciferin-H conversion, luminescence | inhibition, % at 5 µM | actives 20% (n = 96,000) | AID 777;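 active means blocking of liver enzyme CYP2C9 beyond about 50% at 5 µM, limit read from the data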
Starred values were filed as active, the others as inactive. An excerpt weighted towards active compounds, which were near 31% of everything screened.

SMILES	CYP2C19 act	CYP2C19 inh	CYP2C9 activ	CYP2C9 inhib
CN(C)Cc1nc2ccccc2c(=O)n1Cc1nc(-c2cc3ccccc3o2)cs1	0.8	18	0.3	70*
COc1cc(NS(=O)(=O)c2ccc(NC(=O)COc3ccc(C)cc3C)cc2)nc(OC)n1	1	1	0.3	69*
CC(C)Cn1c(N)c(S(=O)(=O)c2cccs2)c2nc3ccccc3nc21	0.8	20	0.3	65*
CCCn1c(SCC(=O)Nc2nnc(-c3ccccc3)s2)nnc1-c1ccccn1	0.3	73*	0.3	71*
COc1ccc(S(=O)(=O)Cc2ccc(C(=O)N3CCN(Cc4ccccc4)CC3)o2)cc1	0.7	32	0.1	87*
O=C(O)CCN1C(=O)/C(=C\c2ccc(-c3nc4ccccc4s3)o2)SC1=S	1	-4	0.7	26
O=C(NNC(=O)c1ccccc1-n1cccc1)c1ccc(Cl)cc1	1	-1	1.8	-78
CCOC(=O)c1cnc(-c2ccccc2)nc1Oc1cccc(Cl)c1	1	3	0.5	51*
CCOC(=O)c1nn(-c2sc(C(=O)OC)c(C)c2C(=O)OC)cc1O	0	100*	0.4	61*
CCN1CCN(c2ncnc3c2cnn3-c2ccccc2)CC1	0.9	13	0.9	8
C/C(CC(=O)Nc1ccc(OCc2ccccc2)cc1)=N\NC(=O)C(=O)Nc1ccc(C)c(Cl)c1	1	2	0.9	15
Cn1c(CSc2nc3ccccc3n2C)nc2ccccc21	0.2	84*	0.9	13
O=C(c1ccc(C#CC2(O)CCCCC2)cc1)N1CCN(Cc2ccccc2)CC1	0.8	23	0.7	33
Cc1ccc(/C(O)=C2\C(=O)C(=O)N(c3cc(C)on3)C2c2cccc(Cl)c2)cc1 (stereo not drawn)	0.9	8	0.6	39
Cc1ccc(-c2noc(CSc3nnc(-c4ccncc4)n3-c3ccc(C)cc3)n2)cc1	0.1	86*	0.2	84*
CC(=O)c1cc(C#N)c(SCc2ccncc2)nc1C	0	97*	0.1	93*
Cc1cc(C)n(C(=O)CSc2ccc(Cl)cc2)n1	0.9	5	0.8	17
CCC(=O)c1ccc(OCC(O)Cn2cnc3ccccc32)cc1 (stereo not drawn)	0.9	9	0.9	14
Cc1nc2nc3c(c(=O)n2[nH]1)CCCC3	0.9	9	1.1	-6
O=C(COC(=O)C1(c2ccc(F)cc2)CCCC1)NC1CC1	0.4	55*	0.8	17
COc1ccc2c(c1)c1ncn(CCc3ccccc3)c(=O)c1n2C	0.4	58*	0.1	92*
Cc1ccc(C(=O)Cn2c(N3CCOCC3)nc3c2c(=O)n(C)c(=O)n3C)cc1	1.1	-11	0.5	54*
O=C(COC(=O)C1c2ccccc2Oc2ccccc21)NC1CCS(=O)(=O)C1 (stereo not drawn)	0.7	32	1.3	-26
Cc1ccc(C)n1-c1ccc(N2CCOCC2)c(Br)c1	0.9	14	0.9	6
Cc1cccc(CCNS(=O)(=O)c2ccc3c(c2)oc(=O)n3C)c1	0.1	89*	1.4	-43
SMILES	CYP2C19 act	CYP2C19 inh	CYP2C9 activ	CYP2C9 inhib
O=C(Cn1ncc2c(=O)oc3ccccc3c21)Nc1nc2ccccc2s1	0.9	12	0.5	51*
CCOc1ncccc1C(=O)OCC(=O)Nc1ncc(C(F)(F)F)cc1Cl	0.4	62*	0.7	26
COc1cccc(C(=O)SC2=NCCS2)c1	0.8	24	1	1
CCOC(=O)Cc1csc(NC(=O)CSc2nnc(-n3nc(C)cc3C)c3ccccc23)n1	0.2	79*	0.1	92*
O=C(Nc1ccccc1)Nc1ccccc1C(=O)NCc1ccccc1	0.8	18	0.5	50*
COc1ccc(C2NC(=O)NC(O)(C(F)(F)F)C2C(=O)c2ccccc2)cc1OC (stereo not drawn)	0.9	9	0.8	18
CCCS(=O)(=O)N1CCC(C(=O)N2CCC(Cc3ccccc3)CC2)CC1	0.7	25	0.9	7
COC(=O)C1=C(C)NC(=O)/C1=C\c1cc(C)n(-c2cc(C)cc(C)c2)c1C	0.2	82*	0.1	92*
O=C(CSCCNS(=O)(=O)c1ccccc1)Nc1ccccc1	0.1	92*	0.5	50
CC(=O)Nc1ccc(S(=O)(=O)Oc2ccc(/C=N/NC(=O)c3ccc(Cl)cc3)cc2)cc1	1	5	0.5	50

Bioassay records deposited in PubChem by Sanford-Burnham Center for Chemical Genomics.
